Source: PubChem BioAssay (National Center for Advancing Translational Sciences (NCATS))
SW480 rereplic = A quantitative high throughput screen for small molecules that induce DNA re-replication in SW480 colon adenocarcinoma cells; SW480 DNA re-replication, Hoechst DNA content imaging, 48 h; Potency, µM (top dose mostly 46.1 µM), without a hit: at the top dose re-replication activation, usual class: activators; 1.8% of 340,000 active; AID 624297, 2012; note: % of control where 0% means no effect; nearly all actives have a fitted effect of over 55% in size
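Image-based read-out: total Hoechst fluorescence of nuclei (405 nm excitation, 500-530 nm emission), with hits raising the fraction of high-intensity nuclei. SW480 colon cells incubated 48 hr with compounds at 37 C.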
HT1080-NT tox = qHTS for induction of synthetic lethality in tumor cells producing 2HG: qHTS for the HT-1080-NT fibrosarcoma cell line. HT-1080-NT fibrosarcoma viability, CellTiter-Glo ATP luminescence, 48 h. Potency, µM (doses to about 46.1 µM), for the others: at the top dose activity, negative = less viability, most hits filed as cytotoxic. 1.6% of 360,000 active;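 note: NT is the 2HG producing partner of a matched IDH1 knockdown line; 0% = DMSO-treated cells and -100% = media-only wells without cells; nearly all actives have a fitted effect of over 55% in size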
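Read-out is CellTiter-Glo luminescence after 10 minutes at room temperature, following 48 hours' compound treatment of HT-1080-NT cells (750 cells/well, RPMI, 5% FBS, 37 degrees C).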
KB-V1 MDR tox = qHTS assay for MDR1-selective chemotherapeutics: Primary screen using the drug-selected MDR subline cells KB-V1; 3.4% of 400,000 active; AID 1347076, 2019; KB-V1 MDR cells viability, CellTiter-Glo, 72 h; Potency, µM (top dose mostly 46.1 µM), actives largely listed as cytotoxic; note: % is set by controls: 0 for no effect and ±100 for the full control effect; nearly all actives have a fitted effect of over 60% in size
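In this primary screen, KB-V1 cells overexpressing P-gp are incubated with library compounds (lowest to highest concentration) for 72 h at 37 degrees C before a luminescent ATP viability read.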
KB-3-1 tox = qHTS assay for MDR1-selective chemotherapeutics: Primary screen using the parental adenocarcinoma cell KB-3-1. AID 1347075, 2019. KB-3-1 viability, CellTiter-Glo ATP luminescence, 72 h. 1.4% of 400,000 active. Potency, µM (series often up to 46.1 µM), most hits filed as cytotoxic; note: % is set by controls: 0 for no effect and ±100 for the full control effect; nearly all actives have a fitted effect of over 60% in size
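Screening of KB-3-1 cells (DMEM, 10% FBS, phenol-red free) ran from lowest to highest compound concentration; after 72 h at 37 °C viability was read luminescently and curves fitted.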
MCF10A rereplic = A quantitative high throughput screen for small molecules that induce DNA re-replication in MCF 10a normal breast cells; 2.9% of 350,000 active; Potency, µM (series often up to 46.1 µM), for the others: at the highest dose activity, positive = re-replication, hits mostly activators; MCF 10A DNA re-replication, Hoechst nuclear intensity, 48 h; note: % of control where 0% means no effect; nearly all actives have a fitted effect of over 50% in size
HT1080 IDH1KD tx = qHTS for induction of synthetic lethality in tumor cells producing 2HG: qHTS for the HT-1080-IDH1KD cell line; HT-1080 IDH1 knockdown viability, ATP luminescence, 48 h; Potency, µM (doses to about 46.1 µM), for the others: at the top dose activity, negative = toxicity, hits mostly cytotoxic; 2% of 360,000 active;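 note: 0% = DMSO wells and -100% = cell-free medium wells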
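HT-1080-IDH1KD cells (IDH1 knocked down), 750/well in RPMI with 5% FBS, treated with compound 48 h at 37 degrees C. Viability by CellTiter-Glo luminescence, normalised to DMSO and no-cell wells; concentration-response curves classed.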
An asterisk follows results filed as active; i = inactive; ? = inconclusive; nt = no result shown; ! = not active in a repeat; [ ] = dose if it differs, or a comment. A selection: hits, their analogues and other compounds. The true share with any hit is near 8%. Calls come from the whole dose curve; as a rule, active = well fitted curve in the direction sought with a large enough effect; inconclusive = small, poorly fitted or top-dose-only effect, or another doubt; inactive = no such curve, though single readings can be large; an effect the other way counts as inactive or inconclusive. Potency is the fitted concentration of half-maximal effect.

SMILES	SW480 rereplic	HT1080-NT tox	KB-V1 MDR tox	KB-3-1 tox	MCF10A rereplic	HT1080 IDH1KD tx
COc1cccc(CC(NC(C)=O)C(=O)NC2CCN(c3c(Cc4ccccc4)c(C)nc4ncnn34)CC2)c1 (stereo unspecified)	23µM*!	5%	i	?	?	-2%
Cn1nc([N+](=O)[O-])nc1Oc1ccccc1F	-4%	12%	i	i	-3%	-2%
C=CCn1c(SCC(=O)Nc2sccc2C(N)=O)nc2ccccc2c1=O	?	?	18µM*	?	7%	?
COC(=O)C1=CN(c2ccc3c(c2)OCO3)C(N)=C(C#N)C1c1ccccc1 (stereo unspecified)	nt	18µM*	2.9µM*	7.3µM*	nt	12µM*
CC(C)c1cc(NC(=O)CCl)on1	?	18µM*	i	?	?	26µM*
CCN(CC)C(=O)CSc1nnc(-c2cc(-c3ccc(Cl)cc3)nc3ccccc23)o1	1%	18%	i	i	9%	2%
CC(=O)Oc1ccc2ccccc2c1C(NC(=O)Cc1ccccc1)c1ccc(Cl)cc1 (stereo unspecified)	9%	?	?	?	?	18µM*
CCCOc1ccccc1C1CC(=O)NC(C)=C1C(=O)OCC(C)C (stereo unspecified)	16%	-13%	?	i	17%	?
Cc1cc(C(=O)CSc2nnc(-c3ccncc3)n2-c2ccccc2)c(C)n1C	0%	0%	i	i	0%	-3%
CN(C)C(=O)COC(=O)c1ccc(S(=O)(=O)NCc2ccco2)cc1	3%	-5%	i	i	9%	?
CCNC(=O)c1cccc(S(=O)(=O)N2CCCCCC2)c1	-689%	4%	i	i	-3%	1%
CCOC(=O)c1c(-c2ccccc2)oc2ccc(N(C(C)=O)S(=O)(=O)c3ccccc3)cc12	nt	nt	i	i	nt	nt
O=C(Cc1n[nH]c(=O)c2ccccc12)N/N=C/c1cc2c(cc1Cl)OCO2	?	2%	i	i	18µM*	-2%
CN(C)CCSc1nc(-c2ccccc2)nc2c1COC(C)(C)C2	-4%	?	10µM*	i	20%	?
O=C1/C(=C\c2ccc3c(c2)OCO3)CCC/C1=C/c1ccc2c(c1)OCO2	-2%	-15%	i	i	12µM*	-1%
O=C(Nc1cccc(Br)c1)c1ccc(Cl)c(S(=O)(=O)N2CCOCC2)c1	1%	7.1µM*	4.6µM*	?	18%	8%[9.24 µM]
Cc1cc(Nc2ccc(F)c(F)c2)nc(-c2ccccc2O)n1	-8%	?	i	i	7%	?
CCOc1ccc(S(=O)(=O)Nc2ccc3oc(C)c(C(=O)OC(C)C)c3c2)cc1	nt	nt	13µM*	?	nt	nt
O=C(N/N=C/c1ccccc1O)c1cc[n+]([O-])cc1	26µM*	-18%	i	i	?	?
CCOC(=O)/C(C#N)=C1/C=CNC(=O)N1	-4%	11%	i	i	3%	-25%
O=C(CN1CCN(S(=O)(=O)c2ccccc2)CC1)Nc1ccccc1C(=O)c1ccccc1	-3%	-28%	3.7µM*	?	7%	?
Cc1ccc(-c2nnn3c2nc(NCCc2ccccc2)c2ccccc23)cc1	nt	nt	i	i	nt	nt
CCOC(=O)c1c(/N=C/N(C)C)sc(C(=O)OC)c1C	-4%	-12%	i	i	2%	6%[9.24 µM]
O=C(Nc1ccc2c(c1)OCCO2)C1CCN(S(=O)(=O)c2ccc3c(c2)OCCO3)CC1	1%	27%	15µM*	i	7%	5%
CSc1cc(-c2ccccc2)[nH]c(=O)c1C#N	15µM*	-12%	i	i	-1%	-11%
